From PubChem BioAssay AID1159580 (chemical genetic matrix, 2015)
The campaign covered roughly 5,500 compounds. About 2,000 (36%) were called active. About 18% were inconclusive and are not listed. No stated cut-off is given here; in the data, active means normalized growth mostly below about 0.91 (no sharp cut-off); inconclusive means no clear call, values can overlap the other calls; inactive means mostly above about 0.92. The list shows a part of the results.

Assay: chemical genetic growth profiling, strain panel (AID 1159580);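 further: tested at 20 µM; growth read once vehicle control cultures reached saturation at 30 °C; 1 = growth at the plate median or of vehicle wells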
Conditions: growth OD
[1] = S. cerevisiae deletion strains, locus YAL040C, strain CLN3, stronger effect = lower value
[2] = S. cerevisiae deletion strains, locus YCL061C, strain MRC1 (second series), stronger effect = lower value
[3] = S. cerevisiae deletion strains, locus YDR363W, strain ESC2, stronger effect = lower value
[4] = S. cerevisiae deletion strains, locus YER002W, strain NOP16, stronger effect = lower value
[5] = S. cerevisiae deletion strains, locus YGR078C, strain PAC10, stronger effect = lower value
[6] = S. cerevisiae deletion strains, locus YJR075W, strain HOC1, stronger effect = lower value
[7] = S. cerevisiae deletion strains, locus YMR307W, strain GAS1, stronger effect = lower value
[8] = S. cerevisiae deletion strains, locus YNL128W, strain TEP1, stronger effect = lower value
[9] = S. cerevisiae deletion strains, locus YNL153C, strain GIM3, stronger effect = lower value
[10] = S. cerevisiae deletion strains, locus YNL175C, strain NOP13, stronger effect = lower value
[11] = S. cerevisiae deletion strains, locus YNL197C, strain WHI3, stronger effect = lower value
[12] = S. cerevisiae deletion strains, locus YNL224C, strain SQS1, stronger effect = lower value
[13] = S. cerevisiae deletion strains, locus YOR083W, strain WHI5 (second series), stronger effect = lower value
[14] = S. cerevisiae deletion strains, locus YPL241C, strain CIN2, stronger effect = lower value
[15] = S. cerevisiae deletion strains, locus YMR263W, strain SAP30, stronger effect = lower value

Measured: normalized growth

O=C(O)CNC(=O)C(CS)Cc1ccccc1 (stereo not given)
inactive: S. cerevisiae deletion strains, locus YAL013W, strain DEP1, stronger effect = lower value 1.01 | [1] 1.05 | [2] 1 | [3] 1.01 | [4] 0.994 | [5] 1.01 | [6] 0.996 | [7] 1 | [8] 1.02 | [9] 1.07 | [10] 1.01 | [11] 0.967 | [12] 1 | S. cerevisiae deletion strains, locus YNL322C, strain KRE1, stronger effect = lower value 0.995 | [13] 1.04 | S. cerevisiae deletion strains, locus YPL055C, strain LGE1, stronger effect = lower value 1.01 | [14] 1.01

CC(=O)SC1CC2=CC(=O)CC[C@]2(C)C2CC[C@@]3(C)C(CC[C@@]34CCC(=O)O4)C12 (stereo not given in full)
inactive: [1] 0.996 | [2] 1 | S. cerevisiae deletion strains, locus YDR150W, strain NUM1, stronger effect = lower value 1.01 | [3] 1 | [4] 0.982 | [5] 1.01 | S. cerevisiae deletion strains, locus YGR229C, strain SMI1, stronger effect = lower value 1.01 | [6] 1.01 | [15] 0.99 | [7] 1.03 | [8] 0.986 | [10] 1.01 | [11] 0.999 | [12] 1 | [13] 1.01 | [14] 1.01

CC(=O)O[C@@H]1CC2C(C)(C)C(=O)[C@@H]3O[C@@H]3[C@]2(C)C2CC[C@]3(C)C(=CC(=O)O[C@H]3c3ccoc3)[C@@]21C (stereo not given in full)
inactive: S. cerevisiae deletion strains, locus YBR021W, strain FUR4, stronger effect = lower value 0.995 | S. cerevisiae deletion strains, locus YBR229C, strain ROT2, stronger effect = lower value 0.94 | S. cerevisiae deletion strains, locus YCL029C, strain bik1, stronger effect = lower value 0.967 | S. cerevisiae deletion strains, locus YDL035C, strain GPR1, stronger effect = lower value 0.958 | S. cerevisiae deletion strains, locus YDL074C, strain BRE1, stronger effect = lower value 0.989 | S. cerevisiae deletion strains, locus YDL101C, strain DUN1, stronger effect = lower value 0.994 | S. cerevisiae deletion strains, locus YDL134C, strain PPH21, stronger effect = lower value 0.988 | S. cerevisiae deletion strains, locus YDL185W, strain tfp1, stronger effect = lower value 0.964 | S. cerevisiae deletion strains, locus YDL192W, strain arf1, stronger effect = lower value 0.976 | S. cerevisiae deletion strains, locus YDR101C, strain arx1, stronger effect = lower value 0.975 | S. cerevisiae deletion strains, locus YDR162C, strain NBP2, stronger effect = lower value 0.98 | S. cerevisiae deletion strains, locus YDR318W, strain mcm21, stronger effect = lower value 0.995 | S. cerevisiae deletion strains, locus YDR388W, stronger effect = lower value 0.999 | S. cerevisiae deletion strains, locus YDR502C, strain sam2, stronger effect = lower value 1.01 | S. cerevisiae deletion strains, locus YEL061C, strain CIN8, stronger effect = lower value 0.979 | S. cerevisiae deletion strains, locus YER110C, stronger effect = lower value 0.975 | S. cerevisiae deletion strains, locus YER155C, strain BEM2, stronger effect = lower value 0.998 | S. cerevisiae deletion strains, locus YER167W, strain BCK2, stronger effect = lower value 0.981 | S. cerevisiae deletion strains, locus YGL078C, strain dbp3, stronger effect = lower value 1.01 | S. cerevisiae deletion strains, locus YGL086W, strain mad1, stronger effect = lower value 0.99 | S. cerevisiae deletion strains, locus YGL248W, strain PDE1, stronger effect = lower value 1.01 | [5] 1.01 | S. cerevisiae deletion strains, locus YGR135W, strain pre9, stronger effect = lower value 1.07 | S. cerevisiae deletion strains, locus YGR252W, strain gcn5, stronger effect = lower value 0.997 | S. cerevisiae deletion strains, locus YHR030C, strain SLT2, stronger effect = lower value 0.989 | S. cerevisiae deletion strains, locus YHR079C, strain IRE1 (second series), stronger effect = lower value 0.985 | S. cerevisiae deletion strains, locus YHR094C, strain hxt1, stronger effect = lower value 0.981 | S. cerevisiae deletion strains, locus YHR129C, strain ARP1, stronger effect = lower value 0.988 | S. cerevisiae deletion strains, locus YHR200W, strain rpn10, stronger effect = lower value 0.985 | S. cerevisiae deletion strains, locus YIL066C, strain RNR3, stronger effect = lower value 0.948 | S. cerevisiae deletion strains, locus YIL073C, strain SPO22, stronger effect = lower value 0.956 | S. cerevisiae deletion strains, locus YIL125W, strain kgd1, stronger effect = lower value 0.987 | S. cerevisiae deletion strains, locus YIR030C, strain dcg1, stronger effect = lower value 0.99 | S. cerevisiae deletion strains, locus YJL095W, strain BCK1, stronger effect = lower value 1.04 | S. cerevisiae deletion strains, locus YJL134W, strain LCB3, stronger effect = lower value 0.982 | S. cerevisiae deletion strains, locus YJL168C, strain set2, stronger effect = lower value 0.996 | S. cerevisiae deletion strains, locus YJL187C, strain SWE1 (second series), stronger effect = lower value 1.01 | S. cerevisiae deletion strains, locus YJR043C, strain POL32, stronger effect = lower value 0.96 | [6] 1 | S. cerevisiae deletion strains, locus YKL009W, strain mrt4, stronger effect = lower value 0.976 | S. cerevisiae deletion strains, locus YKL068W, stronger effect = lower value 0.986 | S. cerevisiae deletion strains, locus YKL085W, strain MDH1 (second series), stronger effect = lower value 0.996 | S. cerevisiae deletion strains, locus YKL085W, strain MDH1, stronger effect = lower value 0.996 | S. cerevisiae deletion strains, locus YKR001C, strain vps1, stronger effect = lower value 0.971 | S. cerevisiae deletion strains, locus YLR039C, strain RIC1, stronger effect = lower value 0.99 | S. cerevisiae deletion strains, locus YLR058C, strain SHM2, stronger effect = lower value 0.974 | S. cerevisiae deletion strains, locus YLR102C, strain apc9, stronger effect = lower value 0.981 | S. cerevisiae deletion strains, locus YLR262C, strain YPT6, stronger effect = lower value 0.963 | S. cerevisiae deletion strains, locus YLR268W, strain sec22, stronger effect = lower value 0.948 | S. cerevisiae deletion strains, locus YLR330W, strain CHS5, stronger effect = lower value 0.988 | S. cerevisiae deletion strains, locus YLR371W, strain rom2, stronger effect = lower value 0.979 | S. cerevisiae deletion strains, locus YLR418C, strain cdc73, stronger effect = lower value 0.993 | S. cerevisiae deletion strains, locus YML016C, strain PPZ1, stronger effect = lower value 0.972 | S. cerevisiae deletion strains, locus YML032C, strain rad52, stronger effect = lower value 0.962 | S. cerevisiae deletion strains, locus YML124C, strain tub3, stronger effect = lower value 0.991 | S. cerevisiae deletion strains, locus YMR078C, strain ctf18, stronger effect = lower value 0.993 | S. cerevisiae deletion strains, locus YMR223W, strain ubp8, stronger effect = lower value 1 | [15] 1.01 | [7] 0.999 | S. cerevisiae deletion strains, locus YNL067W, strain RPL9B, stronger effect = lower value 1.03 | [8] 0.948 | [9] 1.02 | S. cerevisiae deletion strains, locus YNL233W, strain BNI4, stronger effect = lower value 1.03 | S. cerevisiae deletion strains, locus YNL250W, strain rad50, stronger effect = lower value 1.01 | S. cerevisiae deletion strains, locus YNL271C, strain bni1, stronger effect = lower value 0.999 | S. cerevisiae deletion strains, locus YNL298W, strain CLA4, stronger effect = lower value 0.995 | S. cerevisiae deletion strains, locus YNL307C, strain MCK1, stronger effect = lower value 0.987 | S. cerevisiae deletion strains, locus YNR052C, strain pop2, stronger effect = lower value 1.04 | S. cerevisiae deletion strains, locus YOL012C, strain htz1 0.875 | S. cerevisiae deletion strains, locus YOL147C, strain pex11, stronger effect = lower value 0.993 | S. cerevisiae deletion strains, locus YOR061W, strain CKA2, stronger effect = lower value 0.936 | S. cerevisiae deletion strains, locus YOR069W, strain VPS5, stronger effect = lower value 0.995 | S. cerevisiae deletion strains, locus YOR136W, strain idh2, stronger effect = lower value 0.99 | S. cerevisiae deletion strains, locus YOR144C, strain elg1, stronger effect = lower value 0.988 | S. cerevisiae deletion strains, locus YOR184W, strain ser1, stronger effect = lower value 0.963 | S. cerevisiae deletion strains, locus YOR316C, strain cot1, stronger effect = lower value 0.986 | S. cerevisiae deletion strains, locus YPR119W, strain clb2, stronger effect = lower value 0.993 | S. cerevisiae deletion strains, locus YPR141C, strain kar3, stronger effect = lower value 0.989 | S. cerevisiae deletion strains, locus YPR163C, strain tif3, stronger effect = lower value 0.982 | S. cerevisiae deletion strains, locus YPR167C, strain met16, stronger effect = lower value 0.999 | S. cerevisiae deletion strains, strain wtn01, stronger effect = lower value 0.96 | S. cerevisiae strains, strain wild type, stronger effect = lower value 0.973
